# Reference: ChEMBL document CHEMBL3988442, “University of Dundee, Small-Polar-MMV Screening Library” (2021)
# Among all 69,000 compounds or so, about 1,000 (1.4%) showed an effect of 50% or more. For the sample, strong results were picked, then their nearest neighbours and some compounds at random.
# Tested on: Leishmania donovani
# Assay: Leishmania intramacrophage assay
# Format: functional, organism-based
# Parameters: scale not given: in the data most compounds retested in dose-response had high values
compound,measurement,setting,value
O=c1[nH]nc(CNCc2ccc(OC34CCCN(CC3)C4)cc2)[nH]1 (stereo not drawn),Percent Effect,"30.3 µM, […]",39.69%
O=C(NCCc1ccccc1F)NCC(O)c1cccc(F)c1 (stereo not drawn),Percent Effect,30 µM,19.34%
Cc1noc(C)c1CN1C(=O)[C@H]2CC[C@@H]1CN(Cc1ccc(Cl)cc1)C2,Percent Effect,"30.3 µM, […]",25.74%
CCn1ncc(-c2cc(C(F)(F)F)nc(N3CCC(N)CC3)n2)c1C,Percent Effect,"30.3 µM, […]",100.6%
O=C(Cc1nc(-c2ccncc2)n[nH]1)NCCCN1CCOCC1,Percent Effect,"30.3 µM, […]",58.11%
OC(CNCCn1cccn1)c1cccc(Br)c1 (stereo not drawn),Percent Effect,30 µM,1.273%
CCOCC(O)CN1CCN(C(=O)C2CCC2)CC1 (stereo not drawn),Percent Effect,"30.3 µM, […]",23.63%
Cc1noc(C)c1-c1cncc(C2CCCN2Cc2cn(C)cn2)n1 (stereo not drawn),Percent Effect,"30.3 µM, […]",19.34%
Cc1ccc(CC(=O)NCC(O)c2ccc(Cl)cc2Cl)cn1 (stereo not drawn),Percent Effect,"30.3 µM, […]",-16.89%
N#CC1(C(=O)N2CCOC(c3ccc(F)cc3)C2)CCCCC1 (stereo not drawn),Percent Effect,"30.3 µM, […]",33.91%
CCCC(C#N)NC(=O)Cc1csc(CC)n1 (stereo not drawn),Percent Effect,"30.3 µM, […]",15.43%
CCc1nccn1CCNC1CCN(c2nc3ccc(Cl)cc3s2)CC1,Percent Effect,"30.3 µM, […]",98.8%
Cc1nc(COC(=O)c2cccc3c2OCCO3)cs1,Percent Effect,"30.3 µM, […]",-13.85%
Cc1ccc(S(=O)(=O)N2CCN(CCCO)CC2)s1,Percent Effect,"30.3 µM, […]",55.51%
Cn1ccnc1C(=O)NC[C@@H]1OC[C@H]2CN(CC3CC3)CC[C@H]21.O=C(O)C(F)(F)F,Percent Effect,"30.3 µM, […]",33.21%
O=C(NCCc1cccs1)[C@H]1CO[C@H]2CCN(CC3CC3)C[C@H]2C1.O=C(O)C(F)(F)F,Percent Effect,"30.3 µM, […]",18.2%
O=C(CCS(=O)(=O)c1ccccc1)NC1CCOC2(CCOCC2)C1 (stereo not drawn),Percent Effect,"30.3 µM, […]",-6.021%
O=C(c1cc(-c2cn[nH]c2)nc2cc(F)ccc12)N1CCS(=O)(=O)CC1,Percent Effect,"30.3 µM, […]",4.667%
Cc1cnc(C(=O)N2CCCC3(CCN(c4cnn(C)c4)C3=O)C2)cn1 (stereo not drawn),Percent Effect,"30.3 µM, […]",-31.28%
Cc1noc(C)c1CNCc1nn(-c2ccccc2)c2c1CCC2,Percent Effect,"30.3 µM, […]",-2.831%
COCCn1cc(C(=O)N2CCCC2c2ccncc2)c2ccccc21 (stereo not drawn),Percent Effect,"30.3 µM, […]",-8.376%
Cc1ccccc1OCC1CCCN(C(=O)CN(C)C2CCNCC2)C1 (stereo not drawn),Percent Effect,"30.3 µM, […]",83.48%
Cc1nc(S(=O)(=O)N2CCC3(CCCCC3)C2)cn1C,Percent Effect,"30.3 µM, […]",-11.17%
O=C(NCCNc1ncccn1)N1CCCC1c1ccc(F)cc1 (stereo not drawn),Percent Effect,"30.3 µM, […]",15.04%
Cn1cncc1CN1CCCC1c1cncc(Oc2ccc(F)cc2)n1 (stereo not drawn),Percent Effect,"30.3 µM, […]",23.83%
O=S(=O)(c1ccccc1)N1CCC2(CCCN2Cc2cccc(F)c2)C1 (stereo not drawn),Percent Effect,"30.3 µM, […]",61.17%
O=C1COc2c(cccc2C(=O)N2CCCC(n3cccn3)C2)N1 (stereo not drawn),Percent Effect,"30.3 µM, […]",-19.69%
O=C(NC1CC1)c1ccn(COc2c(Cl)cccc2Cl)n1,Percent Effect,"30.3 µM, […]",26.41%
CC(C)C1CN(C(=O)c2ccccc2)CCS1 (stereo not drawn),Percent Effect,"30.3 µM, […]",-6.451%
Cc1ccc([C@]2(O)CC[C@H]3CN(Cc4cccc(Cl)c4Cl)C[C@H]32)nc1.O=C(O)CC(O)(CC(=O)O)C(=O)O,Percent Effect,"30 µM, 30.03 µM",12.17%
Cc1ccc([C@]2(O)CC[C@H]3CN(Cc4cc(C)c(O)c(C)c4)C[C@H]32)nc1.O=C(O)CC(O)(CC(=O)O)C(=O)O,Percent Effect,"30 µM, 30.03 µM",50.06%
Cc1cc(-c2cnc(N3CCSCC3)nc2C(C)C)on1,Percent Effect,"30.3 µM, […]",-38.52%
Cn1cnc2c1CCN(CC(=O)N(Cc1ccsc1)C1CC1)C2,Percent Effect,"30.3 µM, […]",1.808%
CC1(C)CC(=O)c2cnc3nc(N4CCCCC4)nc(O)c3c2C1,Percent Effect,"30.3 µM, […]",10.62%
Cc1cccc(CS(=O)(=O)Cc2ccn(C)c(=O)c2)c1,Percent Effect,"30.3 µM, […]",18.93%
O=C(c1cc2c([nH]c1=O)CCC2)N1CCCCCC1c1ccncc1 (stereo not drawn),Percent Effect,"30.3 µM, […]",26.35%
CC(O)c1cccc(Nc2nc(NCCO)c3ccccc3n2)c1 (stereo not drawn),Percent Effect,"30.3 µM, […]",37.25%
CCN(CC)c1nc(Nc2cccc(C(=O)O)c2)nc2ccccc12,Percent Effect,"30.3 µM, […]",3.255%
CCN(CC)c1nc(Nc2cccc(C(C)O)c2)nc2ccccc12 (stereo not drawn),Percent Effect,"30.3 µM, […]",66.27%
CCn1ncc(S(=O)(=O)N[C@@H]2CCC[C@@H](n3ccnc3)[C@@H]2O)c1C,Percent Effect,"30.3 µM, […]",16.74%
NCCC(=O)N1CCC2(CC1)CN(C(=O)c1ccc(Cl)cc1)CCO2,Percent Effect,"30.3 µM, […]",0.3697%
Cc1ccc(C(=O)N2CCOC3(CCCC3)C2)c(=O)[nH]1,Percent Effect,"30.3 µM, […]",4.345%
Cc1ccc(C(=O)N2CCC(Oc3ccc(C)c(C)c3)CC2)c(=O)[nH]1,Percent Effect,30 µM,57.43%
Cc1ccc(C(=O)N2CCC(Oc3ccccc3)CC2)c(=O)[nH]1,Percent Effect,30 µM,12.56%
Cc1ccc(C(=O)N2CCC3(CCCC3)CC2)c(=O)[nH]1,Percent Effect,"30.3 µM, […]",27.16%
Cc1ccc(C(=O)N2CCC3(CCCCC3)C2)c(=O)[nH]1,Percent Effect,"30.3 µM, […]",56.07%
COc1ccc(OC2CCN(C(=O)c3ccc(C)[nH]c3=O)CC2)cc1,Percent Effect,30 µM,26.55%
COCCCC(=O)N1CCC(Nc2cccnn2)CC1,Percent Effect,30 µM,-18.1%
